Data on eight compounds can be found in PubChem BioAssay (Tox21).

Inconclusive results are not listed. Calls of active or inactive are those of the source. Unless noted, calls follow the shape of the full dose curve.

Experiment [1] in a line: Nuclear factor erythroid 2-related factor 2/antioxidant responsive element (Nrf2/ARE) small molecule agonists: qHTS cell viability counter screen in human keratinocytes (AID 1919968; active = well fitted curve in the direction sought with a large enough effect in the repeat runs; an effect the other way counts as inactive or inconclusive; also: nearly all actives have a fitted effect of over 55% in size). The method in brief: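 HaCaT ARE reporter line, 1,500 cells/well; 5 h settle, 37 C/5% CO2; cpd in DMSO pinned; 23 h exposure; CellTiter-Fluor, 1 h; fluorescence.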
(qHTS replaces the single test concentration by a dilution series.)

A short description of experiment [2]: Nuclear factor erythroid 2-related factor 2/antioxidant responsive element (Nrf2/ARE) small molecule agonists: luciferase reporter gene qHTS assay in human keratinocytes (AID 1919969; also: nearly all actives have a fitted effect of over 35% in size). (A reporter such as luciferase makes a cellular process visible.)
Experiment [3] deals with Gonadotropin-releasing hormone receptor (Homo sapiens) (UniProt P30968). Nature of the experiment: Human gonadotropin-releasing hormone receptor (GnRHR) small molecule agonists, calcium flux assay in GnRHR-HEK293 cells (AID 1920063). Also: nearly all actives have a fitted effect of over 35% in size. Summed up: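 GnRHR-HEK293, 1500 cells/well, 18 h 37 C/5% CO2; Ca dye 1 h 37 C; cpd pinned (DMSO), agonist mode; kinetic FL 480/540, 3 min, 1 s reads; 15 conc, n=3.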
In general terms: A change in cytosolic calcium serves as a functional read-out for many receptors and channels.

Experiment [4] deals with KiSS-1 receptor (Homo sapiens) (UniProt Q969F8). Nature of the experiment: Human kisspeptin (KISS1R) small molecule agonists, calcium flux assay in KISS1R-HEK293 cells (AID 1920064; active = well fitted curve in the direction sought with a large enough effect in the repeat runs; an effect the other way counts as inactive or inconclusive). The method in brief: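 Stable human KISS1R HEK293 line; 18 h plating, 37 C/5% CO2; calcium dye 1 h 37 C; compound pin transfer; kinetic fluorescence Ex/Em 480/540, 3 min.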
Experiment [5] is described as follows: G protein-coupled receptor (GPCR) small molecule agonists, calcium flux assay: HEK293 wild type cell line counter screen (AID 1920065). Summed up: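 Kinetic fluorescence at Ex/Em 480/540, recorded every second over 3 min, served as the read-out after compound addition. Each compound was tested at 15 concentrations in triplicate on cells pre-loaded with calcium dye for 1 h.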

The nature of experiment [6]: p53 small molecule agonists, cell-based qHTS assay with human liver microsomes: qHTS cell viability counter screen (AID 1963579). Also: nearly all actives have a fitted effect of over 45% in size. The method in brief: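 p53RE-bla cells (4,000/well) were pre-incubated 5 h at 37 C, then given compounds in DMSO plus human liver microsomes (0.5 mg/mL final) and NADPH (0.5 mg/mL final) for 16 h at 37 C. Viability was read by CellTiter-Glo luminescence.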

Experiment [7] can be described thus: p53 small molecule agonists, cell-based qHTS assay with rat liver microsomes: qHTS cell viability counter screen (AID 1963580). Also: nearly all actives have a fitted effect of over 45% in size. The method in brief:
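p53RE-bla HCT-116 cells (4,000/well) rested 5 h at 37 C, then given Tox21 compounds in DMSO with rat liver microsomes (0.5 mg/mL final) plus NADPH (0.5 mg/mL final) for 16 h at 37 C. Viability read by CellTiter-Glo luminescence after 30 min at room temperature.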

The nature of experiment [8]: p53 small molecule agonists, cell-based qHTS assay: qHTS cell viability counter screen (AID 1963581). Also: nearly all actives have a fitted effect of over 45% in size. Summed up:
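HCT-116 p53RE-bla cells, 4,000/well, plated 5 h before compound pin transfer; 16 h at 37 C; bla substrate 2 h RT; then CellTiter-Glo, 30 min RT, luminescence.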

Experiment [9] concerns the target 5-hydroxytryptamine receptor 2A (Homo sapiens) (UniProt P28223). The experiment can be described thus: 5-hydroxytryptamine receptor 2A (HTR2A) small molecule antagonists, cell-based qHTS assay (AID 1963586). Also: nearly all actives have a fitted effect of over 45% in size. Summed up: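 Antagonist-mode intracellular calcium assay: DOI (4 nM) added after 5 min compound pre-incubation at room temperature to dye-loaded HTR2A-CHO cells. Fluorescence followed for 3 min, sampled every second.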

For experiment [10] the target is unchanged. Nature of the experiment: 5-hydroxytryptamine receptor 2A (HTR2A) small molecule agonists, cell-based qHTS assay (AID 1963587). Also: nearly all actives have a fitted effect of over 30% in size. The method in brief: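 HTR2A-CHO cells, plated 18 h at 37 C/5% CO2, dye-loaded 1 h at 37 C; compounds in DMSO added by pin tool (agonist mode). Intracellular calcium flux read as kinetic fluorescence on FDSS over 2 min at 1 s intervals.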

Experiment [11] concerns the target Muscarinic acetylcholine receptor M1 (Homo sapiens) (UniProt P11229). The experiment can be described thus: Cholinergic receptor muscarinic 1 (CHRM1) small molecule agonists, cell-based qHTS assay (AID 1963589). Also: nearly all actives have a fitted effect of over 35% in size. Summed up: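 Human M1 in stable CHO line; 18 h plating, 1 h dye load 37 C; cpd added (agonist mode); Ca2+ fluorescence kinetic read, 1 s intervals; 15 conc, 3 runs.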

The nature of experiment [12]: cAMP Responsive Elements (CRE) small molecule agonists, cell-based qHTS assay (AID 1963590). The method in brief: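 HEK 293T CRE-bla, 2,000 cells/well, 18 h preincubation 37 C/5% CO2; cpds (DMSO) pinned, 3 h; LiveBLAzer B/G FRET substrate, 2 h RT.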
Experiment [13] in a line: cAMP Responsive Elements (CRE) small molecule antagonists, cell-based qHTS assay (AID 1963591; active = well fitted inhibition curve with a large enough effect in the signal ratio in the repeat runs, not every such curve was filed as active; the % refers to the signal ratio). The method in brief: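 Beta-lactamase reporter read by FRET substrate (LiveBLAzer B/G) after 2 h at room temperature. CRE-bla HEK293T cells had received compound plus 0.25 uM (final) NKH477 for 3 h at 37 °C.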
Experiment [14] deals with Beta-2 adrenergic receptor (Homo sapiens) (UniProt P07550). Nature of the experiment: Adrenergic beta2 receptor (ADRB2) small molecule antagonists, cell-based qHTS assay (AID 1963592). Also: nearly all actives have a fitted effect of over 50% in size. Also: potency is read from the fitted curve at half-maximal effect. Summed up: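 Cells (CHO, stable ADRB2 overexpression) incubated 18-20hr at 37C; compounds added from DMSO; agonist mix (1nM isoproterenol, 100uM IBMX, 25uM Ro-20-1724) added; 0.5hr RT; d2-cAMP and anti-cAMP-cryptate added; 1hr RT; 665/615 nm read.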

Experiment [15] addresses D(2) dopamine receptor (Homo sapiens) (UniProt P14416). The experiment can be described thus: Dopamine D2 receptor (DRD2) small molecule agonists, cell-based qHTS assay (AID 1963594). Also: nearly all actives have a fitted effect of over 35% in size. The method in brief:
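HEK293 cells stably expressing DRD2 were cultured 24 h at 37 C, then given Ro20-1724 (0.1 mM final) and compounds for 10 min at room temperature. NKH477 (200nM) was then added for 30 min. cAMP was read by HTRF.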

Experiment [16] shares this target. Nature of the experiment: Dopamine D2 receptor (DRD2) small molecule antagonists, cell-based qHTS assay (AID 1963595; active = well fitted inhibition curve with a large enough effect in the signal ratio in the repeat runs, with a control signal flat; the % refers to the signal ratio). Summed up:
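HEK293 cells stably expressing DRD2, preincubated with 0.1 mM Ro20-1724 and compounds 10 min, were stimulated with 200 nM NKH477 plus 12 nM quinpirole for 30 min at room temperature; cAMP measured by HTRF (665/620 nm).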

In experiment [17] the target is Muscarinic acetylcholine receptor M1 (Homo sapiens) (UniProt P11229). The experiment can be described thus: Cholinergic receptor muscarinic 1 (CHRM1) small molecule antagonists, cell-based qHTS assay (AID 1963588). Also: nearly all actives have a fitted effect of over 40% in size. The method in brief: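 CHRM1-CHO calcium-flux assay, antagonist mode. Cells were seeded 18 h, dye-loaded 1 h at 37 C and given compound for 5 min at RT, then acetylcholine was added at 50nM. FDSS fluorescence was read 3 min; 15 concentrations, three runs.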

Experiment [18] deals with Beta-2 adrenergic receptor (Homo sapiens) (UniProt P07550). Nature of the experiment: Adrenergic beta2 receptor (ADRB2) small molecule agonists, cell-based qHTS assay (AID 1963593).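 Also: CHO cells stably overexpressing human ADRB2.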 Summed up:
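CHO cells stably over-expressing ADRB2 were plated overnight at 37C, then dosed with compounds plus a stimulation mix containing 100uM IBMX and 25uM Ro-20-1724 for 0.5hr at room temperature. cAMP was measured by HTRF competition, 1hr.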

Sequence of D(2) dopamine receptor (Homo sapiens) (P14416 whole entry, looked up): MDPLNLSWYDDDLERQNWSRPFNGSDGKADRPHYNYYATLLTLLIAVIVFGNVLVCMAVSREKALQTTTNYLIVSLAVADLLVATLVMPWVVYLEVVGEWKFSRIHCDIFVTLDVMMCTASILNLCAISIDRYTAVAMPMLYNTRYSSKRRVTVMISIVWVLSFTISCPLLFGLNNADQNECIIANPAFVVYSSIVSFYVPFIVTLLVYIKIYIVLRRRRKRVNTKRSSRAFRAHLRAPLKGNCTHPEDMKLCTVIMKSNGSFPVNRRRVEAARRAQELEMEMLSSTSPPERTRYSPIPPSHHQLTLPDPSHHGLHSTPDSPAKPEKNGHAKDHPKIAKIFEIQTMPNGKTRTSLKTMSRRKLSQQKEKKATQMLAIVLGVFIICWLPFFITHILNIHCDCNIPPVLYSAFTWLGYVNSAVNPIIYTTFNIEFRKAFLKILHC
Sequence of 5-hydroxytryptamine receptor 2A (Homo sapiens) (P28223 whole entry, looked up): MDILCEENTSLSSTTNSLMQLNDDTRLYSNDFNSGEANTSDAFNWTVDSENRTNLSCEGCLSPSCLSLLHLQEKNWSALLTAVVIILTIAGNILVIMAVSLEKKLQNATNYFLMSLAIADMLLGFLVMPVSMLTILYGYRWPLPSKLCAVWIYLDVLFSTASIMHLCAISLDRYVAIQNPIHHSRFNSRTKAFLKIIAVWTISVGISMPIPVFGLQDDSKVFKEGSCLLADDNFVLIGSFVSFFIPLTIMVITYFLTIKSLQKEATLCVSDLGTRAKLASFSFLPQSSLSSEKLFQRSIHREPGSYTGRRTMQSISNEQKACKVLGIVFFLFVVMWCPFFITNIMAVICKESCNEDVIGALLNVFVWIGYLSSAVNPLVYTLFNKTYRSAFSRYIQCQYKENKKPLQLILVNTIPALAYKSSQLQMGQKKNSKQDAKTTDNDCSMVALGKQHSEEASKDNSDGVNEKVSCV
Sequence of Beta-2 adrenergic receptor (Homo sapiens) (P07550 whole entry, looked up): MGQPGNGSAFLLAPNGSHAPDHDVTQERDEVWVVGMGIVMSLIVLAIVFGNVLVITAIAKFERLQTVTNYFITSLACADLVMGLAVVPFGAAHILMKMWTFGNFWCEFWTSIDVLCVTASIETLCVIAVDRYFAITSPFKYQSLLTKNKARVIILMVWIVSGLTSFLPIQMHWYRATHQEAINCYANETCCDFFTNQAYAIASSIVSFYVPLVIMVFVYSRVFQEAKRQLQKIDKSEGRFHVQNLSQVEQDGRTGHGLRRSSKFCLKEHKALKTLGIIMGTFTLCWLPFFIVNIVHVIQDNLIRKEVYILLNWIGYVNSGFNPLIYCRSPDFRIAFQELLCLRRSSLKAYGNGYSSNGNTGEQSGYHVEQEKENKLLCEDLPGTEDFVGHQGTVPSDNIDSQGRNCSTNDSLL
Sequence of KiSS-1 receptor (Homo sapiens) (Q969F8 whole entry, looked up): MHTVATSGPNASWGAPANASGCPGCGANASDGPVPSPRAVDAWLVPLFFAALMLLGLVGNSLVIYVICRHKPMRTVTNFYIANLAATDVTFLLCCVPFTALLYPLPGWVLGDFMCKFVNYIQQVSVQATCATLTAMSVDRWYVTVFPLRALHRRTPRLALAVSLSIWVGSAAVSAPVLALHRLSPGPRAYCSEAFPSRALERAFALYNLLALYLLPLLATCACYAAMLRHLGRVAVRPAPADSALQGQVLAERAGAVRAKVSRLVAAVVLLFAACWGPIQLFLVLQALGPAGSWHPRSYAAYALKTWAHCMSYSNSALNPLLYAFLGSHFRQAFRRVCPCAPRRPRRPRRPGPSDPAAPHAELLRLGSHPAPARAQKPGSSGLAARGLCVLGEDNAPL
Sequence of Muscarinic acetylcholine receptor M1 (Homo sapiens) (P11229 whole entry, looked up): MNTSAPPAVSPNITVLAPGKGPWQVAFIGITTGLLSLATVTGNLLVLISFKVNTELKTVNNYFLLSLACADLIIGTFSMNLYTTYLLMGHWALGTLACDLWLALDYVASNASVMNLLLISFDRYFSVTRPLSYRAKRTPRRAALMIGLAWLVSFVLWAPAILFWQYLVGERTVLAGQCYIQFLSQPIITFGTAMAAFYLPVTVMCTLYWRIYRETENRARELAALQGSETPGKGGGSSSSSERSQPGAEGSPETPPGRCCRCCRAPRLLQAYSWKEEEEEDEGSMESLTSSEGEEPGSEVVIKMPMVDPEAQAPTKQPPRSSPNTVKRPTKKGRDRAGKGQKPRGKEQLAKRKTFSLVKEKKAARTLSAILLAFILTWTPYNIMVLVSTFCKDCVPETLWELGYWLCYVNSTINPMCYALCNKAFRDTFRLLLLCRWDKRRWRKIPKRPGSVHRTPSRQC
Sequence of Gonadotropin-releasing hormone receptor (Homo sapiens) (P30968 whole entry, looked up): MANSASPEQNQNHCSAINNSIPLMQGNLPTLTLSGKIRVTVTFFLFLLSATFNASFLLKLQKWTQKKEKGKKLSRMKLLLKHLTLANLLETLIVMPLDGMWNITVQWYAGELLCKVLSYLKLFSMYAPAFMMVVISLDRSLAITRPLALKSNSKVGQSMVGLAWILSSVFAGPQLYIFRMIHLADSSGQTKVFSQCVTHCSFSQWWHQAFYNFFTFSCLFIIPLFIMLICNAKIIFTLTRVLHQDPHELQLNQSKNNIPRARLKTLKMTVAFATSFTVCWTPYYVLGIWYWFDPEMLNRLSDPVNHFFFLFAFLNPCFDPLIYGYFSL

Turning to `O=C(C(Cl)(Cl)Cl)C(Cl)(Cl)Cl`, the Potency entry in [1], in experiment [2], in [3], in experiment [4], in experiment [5] and in experiment [6] was “inactive” in each case. Also, the Potency entry in [7], in experiment [8], in experiment [9], in experiment [10], in [11] and in experiment [12] was “inactive” in each case. The Potency result in experiment [13], in [14], in experiment [15] and in experiment [16] was “inactive” each time.
For `COc1ccc(OC)c(CC(C)N)c1` (stereo not drawn), the Potency entry in experiment [1], in experiment [2], in experiment [3], in [4], in [5] and in experiment [6] was “inactive” throughout. Also, the Potency result in experiment [7], in [8], in experiment [17], in [11], in experiment [12] and in [13] was “inactive” in each case. Moreover, the Potency result in experiment [15] and in experiment [16] was “inactive” in each case. Moreover, in experiment [14], the Potency is 65.6 µM (active).
In the case of `ClCCCCCCCl`, the Potency result in [1], in experiment [2], in experiment [3], in [4], in experiment [5] and in experiment [6] was “inactive” throughout. The Potency result in experiment [7], in [8], in [9], in experiment [10], in [11] and in [12] was “inactive” in each case. The Potency result in [13], in experiment [14], in [18], in [15] and in experiment [16] was “inactive” each time.
On to `CCCN`, for which the Potency result in experiment [1], in [2], in [3], in experiment [4], in experiment [5] and in experiment [6] was “inactive” in each case. Moreover, the Potency result in experiment [7], in [8], in experiment [9], in experiment [17], in [11] and in experiment [12] was “inactive” in each case. Moreover, the Potency entry in experiment [18], in experiment [15] and in experiment [16] was “inactive” in each case.
Take `Cc1ccc(OP(=O)(Oc2ccccc2)Oc2ccccc2)cc1`: the Potency entry in [1], in experiment [2], in [3], in experiment [4], in experiment [5] and in [6] was “inactive” each time. Further, the Potency result in experiment [7], in [8], in experiment [9], in [17], in experiment [11] and in [13] was “inactive” each time. Further, the Potency result in [14], in experiment [15] and in experiment [16] was “inactive” each time.
With `CCC1(c2cccc(O)c2)CCCCN(C)C1` (stereo not drawn), the Potency entry in experiment [1], in [2], in [3], in [4], in experiment [5] and in [6] was “inactive” each time. Also, the Potency result in experiment [7], in experiment [8], in [10], in experiment [17], in experiment [11] and in experiment [12] was “inactive” each time. Also, the Potency result in experiment [13], in experiment [14], in experiment [18], in [15] and in experiment [16] was “inactive” throughout.
Take `CNC(=O)CSP(=O)(OC)OC`: the Potency entry in experiment [1], in experiment [2], in experiment [3], in [4], in experiment [5] and in [6] was “inactive” throughout. Moreover, the Potency result in experiment [7], in [9], in experiment [10], in experiment [17], in experiment [11] and in experiment [12] was “inactive” throughout. For the same compound, the Potency result in experiment [13], in [14], in [18], in [15] and in [16] was “inactive” in each case.
As for `Cc1cccc(C)c1NC1=NCCCS1`, the Potency entry in experiment [1], in experiment [2], in experiment [3], in experiment [4], in experiment [5] and in experiment [6] was “inactive” in each case. Moreover, the Potency entry in [7], in [8], in experiment [9], in [17], in experiment [11] and in experiment [12] was “inactive” each time. Moreover, the Potency result in [13], in experiment [14], in experiment [15] and in [16] was “inactive” in each case.
